Results on 40 sequences are retold here after the supplement of paper PMC6555819.

For this experiment, the system named is VDR:RXRa (NR concentration 270 nM, RXRa partner concentration 90 nM). As to the kind of experiment: PBM binding z-score (relative to random genomic background probes); higher = stronger binding; sequences stand for … in GC…GCGATTGACAGCGTAGAATGAAGG
How it is done: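 Protein-binding microarray (Agilent 4x180K custom design, double-stranded 60-nt probes: 5' GC cap, 34-nt variable region, 24-nt constant primer region; full probe sequence given). Purified or IVT nuclear receptor:RXRα heterodimers (3:1 NR:RXRα, mostly 270:90 nM) or homodimers were incubated for 1 h in PBS with 2% milk and no ligand, then detected with Alexa488 antibodies. Fluorescence from o1-orientation probes (~5 replicates averaged) was converted to z-scores against 500 random hg19 background probes. Variable regions are seed direct-repeat (DR0–DR5) sites, all their single-nucleotide variants and half-site ablations.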
ACTAGCAGGCCAAGGGACACTCAAGATTAGTCCG: the PBM binding z-score is -0.487. In the case of ATTTGTAGGTTAAGGGTCATTCAGGTTGGTTCGC it was 6.08. In the case of CTCGAAAGGTCGTGCTCAGGTGAGTATCCCAAAC it was 3.03; in that of GCTTGTAAATCAAGGTTAAGAAAGACTAAGCTAA, 0.379.

For CCCTACGGGTCACGAGGTTATAGCACGACGAGCG, the PBM binding z-score amounted to 5.13. Consider TCTGCTAGGTCAGTTGGCCAGCTAACGAGCTGCC, for which the PBM binding z-score was -0.113. In the case of CGAACTAGGTCATCCAGGACAGTTAATACATTGA it was 4.42; in that of AGTCAAAGTTAAGGACGAGGTAACGTAAAGCACG, -0.131; in that of TCTAGTTGGTCAAATGTCACACACTCGAAATGCG, 1.44. In the case of ATCTCAAGGTAAAGATAGTTCAGTGAATGCAAAT it was 1.37; in that of AGAACGAGGTTACCAAAGATCAGGGAAACGCTTG, 1.32.

Turning to TGTCAAAGTTCCAAGGTAACGTAAGTATCCACAC, the PBM binding z-score was determined as 0.281.

Consider TCTATCAGTTGATTAGGGCAACCGAAACAGCGGA, for which the PBM binding z-score was found to be 0.419. In the case of ACAGACAGGTGATGACGGTAACTCAGGCTATCAT it was -0.308; in that of ATCTCTAGGTAAAAGTTCTGTGAATCCCGAGGAT, -0.0345. In the case of CGTCAAAGTTCAACTAAGGTAACATAAAGCACGC it was 4.72; in that of TCGAGTAAGTTACCAATGGGGCATTCAGCTTTCT, 0.0279. Regarding CGAACTAGGTCATTGCCAGGACAGTGAATAGTAA, the PBM binding z-score worked out at 2.42. The sequence TCAGACAGGTGAAGGTAGCTCAGGTACGCAGTCG displayed a PBM binding z-score of 0.353. In the case of ATCTATAGGTAACAAGTTCAGTGAAAGAGAGGAC it was 2.43.

Sequence AGAACGAGGGCACGCTGAGTTGATTGCAGAGTAG returned a PBM binding z-score of 2.04.

Take CCTAGTTGGTCAAGGTCACACAGGCTATAGGTAC: the PBM binding z-score is 4.72. In the case of CCTATTAGTTGACCATAAGGGAAACCGAAGCTCG it was 0.226; in that of ATCTCTAGGTAACCAATTTCAGTGAATGCCGAAC, 0.336. In the case of TCAGACAGGTGAAGGTTACTCAGGTACGCAGTCG it was 1.69; in that of TCTGCTAGGTCATTTGGTCAGCTAACGAGCTGCC, 2.21.

Consider TCGAGTAGGTTACCAATGGCGCATTCAGCTTTCT, for which the PBM binding z-score came to 0.111. In the case of CATACAGGGTCAGCTAGGCCAGAATAGGGACGGC it was 3.8; in that of TCTTGTCGATCAGCAGGTTAAGAAAGCTGGCCAA, 0.358. In turn, AGATGTAGGTTAGCTGGGGTCATTCAGACTAGGC returned a PBM binding z-score of 5.98.

In the case of ATCTCTAGGTAACCAACTTCAGTGAATGCCGAAC, the PBM binding z-score was determined as 0.0615. Turning to TAACCAAGGTGAAAGGTCGTTGATGCACGCCTTG, the PBM binding z-score came out at 3.38. For AATACAGGGTCATCGTAGGCCAAAGTACGCACAG, the PBM binding z-score was 5.62. In the case of CCGACTGGGGCAGAAAGGTTACCGTACCATCCGG it was 0.919. For GCTAGCAGGCCATTTGGGTCCCTCAATGACGGGC, the PBM binding z-score was -0.73. In the case of ATCTCTATGTAAAGATAGTTCAGTGAATGCAAAT it was 0.557; in that of CGTCCAAGGTCAGAAGGTCAGTGAAAGCGACGTG, 4.14. In the case of TGAATGAGGTTATAAGATCAGGGTACGTTGCAAA it was 1.79; in that of CGAACTTGGTCAGAACAGGACAGTGAAGGATGAT, -0.145. In the case of TCTGCTAAGTCAGTTGGTCAGCTAACGAGCTGCC it was -0.514.
